What all share (test): NCI-60 one-dose screen, 48 h (100 = growth as untreated, 0 = no growth, -100 = all killed)
What all share (settings): 10 µM unless noted

The test system of assay [1] is HCT-15 colon.
Assay [2] relates to HT29 colon.
The subject of assay [3] is SNB-75 CNS.
The subject of assay [4] is SNB-19 CNS.
Assay [5] relates to U251 CNS.
Assay [6] concerns PC-3 prostate.
Assay [7] has as its system SK-MEL-5 melanoma.
For assay [8], the system named is UACC-62 melanoma.
Assay [9] relates to LOX IMVI melanoma.
For assay [10], the system named is SK-MEL-28 melanoma.

About 83,000 compounds went through this panel and 20% of them were active in at least one assay; those are over-represented in the sample as a whole.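 Single-dose data. Exposure time 48 hours. Values below 10 considered active.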 Values without a mark were called inactive. Calls of active or inactive are those of the source.

As to `C/C(=C\C(=N\N=C(N)N)c1ccc(Cl)cc1)c1ccc(Cl)cc1`, the growth in [1] is -69.5% (active); in assay [2], -70.1% (active); in [3], -82.9% (active); in [4], -79.8% (active); in assay [5] it was -93% (active); in assay [6], -80% (active). Besides, the growth was -98.7% (active) in [7], -87.3% (active) in assay [8], -59.1% (active) in [9] and -81% (active) in [10].

With `O=C1C=CC(=O)N1CO`, the growth in assay [1] was 116%; in assay [2], 105%; in [3] it was 100%; in [4], 103%; in assay [5], 117%; in assay [6] it was 102%. The growth in assay [7] is 114%; in [8] it was 106%; in assay [9], 120%; in assay [10], 117%.

With `CCc1ccc(-c2ccc(NC3CCCCCC3)nn2)cc1S(N)(=O)=O`, the growth in assay [1] was 96.4%; in assay [2] it was 91.3%; in [3], 97.2%; in assay [4] it was 103%; in assay [5] it was 95.8%; in assay [6], 94.4%. Further, the growth in assay [7] was 98.5%; in assay [8], 97.8%; in assay [9] it was 100%; in assay [10] it was 105%.

In the case of `COC(=O)C1(C)COP(=O)(NC23CC4CC(CC(C4)C2)C3)OC1` (stereo not given), the growth in assay [1] is 101%; in assay [2], 100%; in assay [3], 94.9%; in assay [4], 104%; in [5], 99.5%; in assay [6], 94.6%. Further, the growth is 99.9% in [7], 109% in [8], 98.2% in assay [9] and 98.7% in assay [10].

Regarding `CCOC(=O)c1ccc(NCCC(=O)O)cc1`, the growth in [1] is 97.1%; in assay [2] it was 96.8%; in assay [3] it was 96%; in assay [4], 105%; in assay [5] it was 109%; in assay [6], 91.7%. Also, the growth in [7] is 104%; in assay [8], 102%; in assay [9] it was 101%; in assay [10], 107%.

`CCCCCCCCCCCCCCCCS(=O)(=O)Nc1cc(C(=O)NN)cc(C(=O)NN)c1`: the growth was 50.5% in assay [1]; 88% in assay [2]; 94.3% in assay [3]; 52.2% in assay [4]; 47.9% in assay [5]; 38.8% in assay [6]. Moreover, the growth in assay [7] is 73.7%; in assay [8], 70.3%; in assay [9], 70%; in [10], 91.9%.

Consider `CCCCOc1ncnc2nc[nH]c12`, for which the growth in assay [1] is 108%; in assay [2], 96.3%; in assay [3], 95.7%; in [4], 99.8%; in assay [5], 106%; in [6], 107%. Also, the growth is 105% in assay [7], 104% in assay [8], 103% in assay [9] and 111% in assay [10].

Turning to `CC(=O)c1nn(-c2ccccc2)/c(=N\N=C\c2coc3ccc(F)cc3c2=O)s1`, the growth in assay [1] is 101%; in assay [2] it was 108%; in assay [3], 73.4%; in assay [4] it was 94.4%; in assay [5], 100%; in assay [6] it was 92.6%. Besides, the growth in assay [7] was 98.3%; in assay [8], 97.4%; in assay [9], 95.2%; in assay [10], 111%.

In the case of `CC(C)(C)NC(=O)C(OC(=O)C1CCc2cc(F)ccc2O1)c1ccccc1Cl` (stereo not given), the growth in assay [1] is 98.7%; in assay [2], 103%; in assay [3], 83.3%; in assay [4], 97.1%; in assay [5] it was 102%; in assay [6], 92.4%. Besides, the growth in assay [7] was 94.5%; in assay [8] it was 87.6%; in [9] it was 102%; in [10] it was 108%.

Turning to `CC(C)OC(=O)c1ccc([N+](=O)[O-])cc1`, the growth in assay [1] is 107%; in assay [2], 102%; in assay [3], 111%; in assay [4], 109%; in assay [5], 106%; in [6] it was 102%. Besides, the growth in assay [7] was 106%; in assay [8], 100%; in assay [9] it was 98%; in assay [10], 110%.

For `CCCCNCCC(O)c1cc2ccc(C(F)(F)F)cc2c2cc(C(F)(F)F)ccc12` (stereo not given), the growth in [1] was -65.2% (active); in assay [2] it was -84.8% (active); in [3] it was -90.5% (active); in [4] it was -76.6% (active); in assay [5] it was -93.7% (active); in assay [6], -85.2% (active). The growth was -87.6% (active) in assay [7], -84.3% (active) in assay [8], -71.2% (active) in [9] and -87.7% (active) in [10].

Turning to `CCc1oc2ccccc2c1C(=O)c1cc(I)c(O)c(I)c1`, the growth in assay [1] was 33.2%; in assay [2], 98.5%; in assay [3] it was 31.9%; in [4] it was 54.2%; in assay [5], 29.1%; in [6], 74.9%. Moreover, the growth in assay [7] is 32.2%; in [8], 45.6%; in [9], 51.4%; in [10], 62.4%.

For `COc1cccc(/C=N/N=C(N)N)c1`, the growth in assay [1] was 100%; in [2], 100%; in [3], 89.9%; in assay [4] it was 101%; in [5], 103%; in [6], 97.2%. In addition, the growth is 98.1% in assay [7], 81.8% in assay [8], 106% in assay [9] and 106% in assay [10].

For `Clc1ccc(Nc2ncnc3c2sc2ncccc23)cc1`, the growth in assay [1] is 47.3%; in assay [2], 38.1%; in [3], 47.9%; in assay [4], 26.3%; in [5], 28%; in assay [6], 54.5%. In addition, the growth in assay [7] is 23.4%; in assay [8], 11.4%; in [9], 12.2%; in assay [10], 74.9%.

The values are drawn from PubChem BioAssay (NCI).
